Results on 59 compounds are retold here after PubChem BioAssay AID624504 (Sanford-Burnham Center for Chemical Genomics, 2012).

About 3,900 (78%) of roughly 5,000 compounds were called active. The set was probably picked from earlier hits. Only a sample is shown. A number with no mark means an inactive call. Cut-off read from the data, not from the text of the source: active = inhibition above about 22%; inactive = the rest.

Usually inhibition stands for the relative decrease from the control value, in per cent.

The nature of the test: fluorescence retest of MPTP screen hits in isolated mitochondria, single concentration (AID 624504).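 Note: 0% = DMSO vehicle and 100% = positive control.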 As to conditions: membrane potential, Rhodamine 123 fluorescence, at 10 µM, active compounds read high.
As to `Cc1ccc(Nc2c3c(nc4ccccc24)CCC3)cc1`, the inhibition was 76.8% (active). Regarding `O=c1c2ccccc2nc2n1C(CSCc1ccccc1)CS2` (centres undefined), the inhibition was 26.1% (active).

Take `FC(F)(F)Oc1ccc(NC(=S)NCc2ccccc2)cc1`: the inhibition is 90.9% (active). Under `O=C(NCCNc1ccc([N+](=O)[O-])cc1)c1cccc2c(Br)cccc12` stands 84.9% (active); under `Cc1ccc2nnn(Cc3cccc(C(C)(C)C)c3O)c2c1`, 98.9% (active); under `COc1cc(NC(=O)Nc2ccc(C)cc2)cc([N+](=O)[O-])c1`, 95.5% (active). Turning to `CC(C)(C)c1ccc(SCCc2ccncc2)cc1`, the inhibition was 98.5% (active).

With `S=C(NCc1ccc(Cl)cc1)NC12CC3CC(CC(C3)C1)C2`, the inhibition was 83.4% (active). With `CCCCc1nc(NCCN)c(C#N)c2c1CSC(C)(C)C2`, the inhibition is -9.33%. With `C=CC[n+]1c(-c2ccc(C)cc2)csc1NNC(=O)Nc1ccccc1`, the inhibition was 83.2% (active).

As to `O=C(Nc1nnc(SCc2c(Cl)cccc2Cl)s1)c1cccc([N+](=O)[O-])c1`, the inhibition was 82.1% (active). Turning to `Cn1nccc1C(=O)NC1CCCc2c1cnn2-c1ccc(F)cc1F` (centres undefined), the inhibition was 101% (active). As for `O=C(CSCc1ccc(Br)cc1)Nc1ccc(S(=O)(=O)N2CCCCCC2)cc1`, the inhibition was 80.4% (active).

Turning to `N#CCCN(C(=S)Nc1ccc(Cl)c(Cl)c1)C1CCCCC1`, the inhibition was 91.7% (active). Take `Cc1csc(NC(=S)Nc2cccc(Cl)c2)n1`: the inhibition was 73.4% (active). `CCCC(C(=O)OCCN(CC)CC)(c1ccccc1)c1ccccc1`: the inhibition is 4.44%. Regarding `Cc1nc2ccccc2cc1OCc1ccc(F)cc1`, the inhibition is 100% (active). In the case of `CN(c1cccc(NC(=O)Nc2ccc(Cl)cc2)c1)S(C)(=O)=O`, the inhibition was 91.2% (active). With `CSc1nccc(NC(=O)c2ccc(C(C)(C)C)cc2)n1`, the inhibition was 91.4% (active). Then `C=C1c2c(Cl)ccc(O)c2C(O)=C2C(=O)[C@]3(O)C(O)=C(C(N)=O)C(=O)[C@@H](N(C)C)[C@@H]3[C@@H](O)C12` (some centres undefined), with -13.7%; and `COc1ccc(C(=O)NC2CCCc3c2cnn3-c2cccc(C)c2C)c(OC)n1` (centres undefined), with 84.1% (active).

Turning to `Cn1nccc1NC(=O)Nc1ccc(OC(F)(F)F)cc1`, the inhibition is 73.2% (active).

On to `Cc1cccc(NC(=S)Nc2ccc(Br)cc2)c1`, for which the inhibition was 102% (active). Under `Cc1nnc(SC(C(=O)Nc2cc(Cl)cc(Cl)c2)c2ccccc2)[nH]c1=O` (centres undefined) stands 86.5% (active).

On to `CC(NC(=S)Nc1ccccc1)C1COc2ccccc2O1` (centres undefined), for which the inhibition was 87% (active). In the case of `Cc1ccc(NC(=O)COc2ccc(-n3ccnc3)cc2)cc1Cl`, the inhibition is 94.1% (active). Turning to `COc1ccc2oc(-c3cccc(NC(=O)CSc4ccc(Cl)cc4)c3)nc2c1`, the inhibition was 70.8% (active).

Take `COc1ccc(/C=C(/CC(=O)Nc2ccc(C)cc2)c2nc3ccccc3s2)cc1`: the inhibition was -7.49%. Turning to `CCCCCCCCCCCCN1C(=O)CSC1c1cccnc1` (centres undefined), the inhibition is 19.9%. As for `COc1ccccc1Oc1ccc(S(=O)(=O)Nc2cccnc2)cc1`, the inhibition was 70.1% (active). Regarding `CCCOc1ccc(Cc2c(Cl)nc(SC)nc2NC)cc1`, the inhibition was 93.6% (active). Consider `CN(C(=O)Nc1ccc(Cl)cc1)n1cnc2ccccc2c1=O`, for which the inhibition is 89.2% (active). For `CCn1c(CNC(=O)c2cc(OC)c(OC)c(OC)c2)cc2cc(C)ccc21`, the inhibition was 72.8% (active). Then `Cc1cc(C)cc(OCC(=O)Nc2nc3ccc([N+](=O)[O-])cc3s2)c1`, with 62.3% (active). As to `CCCCCc1c(Cc2ccccc2)ncn1CCc1ccccc1OC`, the inhibition is 106% (active).

Turning to `COc1ccc(NS(=O)(=O)c2ccc(Oc3c(C#N)cccc3C#N)cc2)cc1`, the inhibition is 75.8% (active). Then `O=C(c1ccc(Cl)cc1)c1ccc(OCC(O)CN2CCCCC2)cc1` (centres undefined), with -2.35%; and `O=C(/C=C(O)/C=C/c1ccc(O)cc1)/C=C/c1ccc(O)cc1`, with 70.7% (active); and `FC(F)Oc1ccccc1NC(=S)Nc1cccc(Cl)c1Cl`, with 44.5% (active). As to `CC(=O)c1c(C)[nH]c(C(=O)OCC(=O)Nc2sc3c(c2C#N)CCCC3)c1C`, the inhibition is 82.4% (active). For the compound `C[C@@H](CN1CCC[C@H]1CN1C(N)=NC[C@@H]1Cc1ccccc1)N1C[C@@H](Cc2ccccc2)N(CCCC2CCCC2)C1=N`, the inhibition is 7.61%. On to `c1ccc2c(c1)CSc1sccc1C2=C1CCNCC1`, for which the inhibition was -11.2%.

For the compound `Cc1cc(C)c(NC(=O)C[N+](C)(C)CC(O)COc2cccc3ccccc23)c(C)c1` (centres undefined), the inhibition was -17%. Under `COc1ccc2c(c1)c(=Cc1ccc(N(C)C)cc1)c1cc(-c3ccccc3)[n+](C)n12` stands 79.7% (active); under `CN(c1ccccc1)S(=O)(=O)c1cccc(NC(=O)Cc2ccc(Cl)cc2)c1`, 81.2% (active).

As to `Cc1cccc(COc2ccccc2/C=N/Nc2ccc([N+](=O)[O-])cc2)c1`, the inhibition is 81.5% (active). Then `CCCc1cc(=S)n2c([nH]c3ccccc32)c1C#N`, with 80.9% (active); and `O=[N+]([O-])c1ccc(N/N=C/c2ccccc2)cc1`, with 81.9% (active). Then `N#C[C@]1(S(=O)(=O)c2ccccc2)C[C@@H]2ON=C(c3cccc(Br)c3)[C@@H]2C1`, with 90.7% (active). On to `Cc1cc(OCCCC(=O)NCCN2C(=O)S/C(=C\c3cccnc3)C2=O)ccc1Cl`, for which the inhibition was 68.6% (active). Take `COc1ccc(NC(=O)Nc2ccc3nsnc3c2)cc1`: the inhibition is 84.7% (active). Under `O=C(Nc1ccc(OC(F)(F)F)cc1)c1ccc2c(c1)no[n+]2[O-]` stands 88.6% (active); under `COc1ccc(NS(=O)(=O)c2cc(NC(=O)CC(=O)c3ccc([N+](=O)[O-])cc3)ccc2C)cc1`, 66.5% (active). Then `O=C(Nc1nc2ccc([N+](=O)[O-])cc2s1)c1ccncc1`, with 20.6% (active); and `C/C(=N\NC(=O)c1ccc(C)cc1)C1C(=O)c2ccccc2C1=O`, with 58% (active); and `O=C(Nc1ccccc1)Nc1nc2ccccc2s1`, with 80.6% (active). `C=CCC1(CC=C)CCCN1C(=O)c1cc(COc2ccc(-n3cncn3)cc2)on1`: the inhibition was 103% (active). As to `O=C(Nc1cccc(F)c1)c1coc(=O)c(Br)c1`, the inhibition was 77.9% (active). `Cc1nc2c(OCc3ccc(Cl)cc3Cl)cccn2c1N(C)CC1CC1`: the inhibition was 105% (active).
